Measured values from PubChem BioAssay AID720706 (Broad Institute, 2013).
About 5,500 (1.6%) of roughly 350,000 compounds were called active. The sample holds actives, similar compounds and a random draw of the others, so the mix is not that of the screen.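 Rule for the calls: active = significant combined selectivity score with lowered wild-type GFP, culture density cut under 30%, mutant RFP and density less affected; inactive = any of these conditions unmet.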

Experiment: GFP drop in mixed WT/humanized-ribosome E. coli culture – GFP/RFP fluorescence, OD600, single point, bacterial rRNA inhibitor project, primary screen (AID 720706)
Conditions: E. coli WT GFP vs humanized-ribosome RFP mutants, 24 h; GFP signal change (wild-type ribosome): stronger effect = lower value, DMSO median 0, no signal -100; OD600 change: measured here: OD600 growth, DMSO median 0, no signal -100; RFP signal change: measured here: RFP humanized mutant strains, DMSO median 0, no signal -100, concentration not given here

| SMILES | GFP signal change (wild-type ribosome) | OD600 change [%] | RFP signal change [%] |
| --- | --- | --- | --- |
| Cc1cc([N+](=O)[O-])ccc1NS(=O)(=O)c1ccccc1 | -10.6% (inactive) | -35.5 | -7.16 |
| Cc1ccc(C(=O)OCC(=O)NCc2cc(C)c(O)c(C)c2)cc1S(=O)(=O)N1CCCCC1 | -24.5% (active) | -17 | -2.51 |
| S=C(NCCc1ccccc1)NCC1CCCO1 (configuration not stated) | 8.89% (inactive) | 4.83 | -3.48 |
| Cc1cc(C)cc(NC(=O)c2cccc(NC(=O)C3C4CC5OC(=O)C3C5C4)c2)c1 (configuration not stated) | -21.2% (active) | -14.4 | 6.04 |
| CN(c1ccc(O)cc1)c1nc(-c2cccnc2)cs1 | -12.4% (inactive) | -11.5 | -4.17 |
| C[C@@H]1CN([C@H](C)CO)C(=O)Cc2cc(NS(=O)(=O)c3cn(C)cn3)ccc2O[C@@H]1CN(C)C(=O)Nc1ccccc1 | 6.08% (inactive) | 7.32 | -1.29 |
| Oc1ccc(-n2nnnc2SCc2c(F)cccc2Cl)cc1 | -53.5% (inactive) | -72.8 | -14.2 |
| COc1ccc(CN(C)C[C@@H]2Oc3ccc(NC(=O)NC(C)C)cc3C(=O)N([C@@H](C)CO)C[C@H]2C)cc1 | 1.14% (inactive) | 10.5 | -0.455 |
| S=C(Nc1ccc(Br)cc1Cl)N1CCC2(CC1)OCCO2 | -18.4% (inactive) | -20.4 | -6.29 |
| O=C(NCc1ccccc1Cl)NC(=O)c1csc([N+](=O)[O-])c1 | 12.9% (inactive) | 2.99 | 1.52 |
| CCC(=O)N(C)C[C@H]1Oc2cc(/C=C/c3ccccc3)ccc2S(=O)(=O)N([C@H](C)CO)C[C@@H]1C | -13.8% (inactive) | -24.1 | 1.56 |
| CC(C)NC(=O)N(C)C[C@H]1OCCCC[C@H](C)Oc2ccc(NC(=O)CCCN(C)C)cc2C(=O)N([C@@H](C)CO)C[C@H]1C | 3.73% (inactive) | 6.52 | -0.182 |
| O=C(N[C@@H]1C=C[C@H](CC(=O)N2CCOCC2)O[C@H]1CO)c1ccccn1 | 4.32% (inactive) | 4.06 | 0.272 |
| O=C(C[C@H]1CC[C@@H]2[C@H](COC[C@H](O)CN2Cc2ccc(Oc3ccccc3)cc2)O1)N1CCN(c2ccccc2)CC1 | -14.8% (inactive) | -41.1 | 19.9 |
| Cc1ccc(S(=O)(=O)Nc2ccc3c(c2)C(=O)N([C@@H](C)CO)C[C@H](C)[C@@H](CN(C)S(=O)(=O)c2ccc(C)cc2)O3)cc1 | 0.928% (inactive) | 0.52 | 1.47 |
| CC1(C(=O)NCc2ccco2)Cc2c(-c3ccc4c(c3)OCO4)ccnc2O1 (configuration not stated) | 10.2% (inactive) | 0.265 | -2.19 |
| O=C(CCNC(=O)c1ccc(Br)cc1)Nc1cccc(S(=O)(=O)N2CCCCC2)c1 | -12.3% (inactive) | -43.3 | 1.03 |
| C[C@@H]1CCCCO[C@H](CN(C)S(=O)(=O)c2cccs2)[C@H](C)CN([C@H](C)CO)C(=O)c2cc(NC(=O)c3ccccc3)ccc2O1 | 0.541% (inactive) | -5.5 | 4.83 |
| Cc1noc(C)c1NC(=O)Nc1ccc2c(c1)C(=O)N([C@@H](C)CO)C[C@H](C)[C@H](CN(C)CC1CCCCC1)O2 | 2.74% (inactive) | 1.93 | -1.48 |
| Cc1nnc(SCC(=O)Nc2cccc(N)c2)n1-c1ccccc1 | 6.38% (inactive) | 12 | 4.46 |
| O=C(O)Cc1ccc(NC(=O)Nc2cccc3ccccc23)cc1 | -0.412% (inactive) | 0.56 | -3.8 |
| CC1CCCCC12NC(=O)N(CC(=O)OCc1c(F)cccc1Cl)C2=O (configuration not stated) | -24.1% (active) | -16.3 | 0.314 |

| SMILES | GFP signal change (wild-type ribosome) | OD600 change [%] | RFP signal change [%] |
| --- | --- | --- | --- |
| CC(C)CNc1ncnc2c1cnn2Cc1ccc(Cl)cc1 | -36.1% (active) | -17.1 | -0.858 |
| Cc1onc(-c2ccccc2Cl)c1C(=O)OCC(=O)c1ccccc1 | -21.5% (active) | 3.35 | -2.14 |
| COc1cccc(C(=O)NNC(=O)/C=C/c2ccccc2)c1 | 6.18% (inactive) | 10.2 | 3 |
| C[C@@H]1CN([C@@H](C)CO)S(=O)(=O)c2ccc(C#CCN(C)C)cc2O[C@@H]1CN(C)S(=O)(=O)c1cccc(F)c1 | -0.828% (inactive) | -6.54 | 0.409 |
| COc1cccc(C(NC(C)=O)c2nc(-c3cnc4ccccc4c3)cs2)c1 (configuration not stated) | 1.07% (inactive) | 7.87 | -4.72 |
| C[C@@H]1CN([C@@H](C)CO)C(=O)Cc2cc(NS(=O)(=O)c3ccc(Cl)cc3)ccc2O[C@H]1CN(C)C(=O)Nc1cccc2ccccc12 | -0.7% (inactive) | -5.33 | 1.87 |
| COc1cccc(NC(=O)CN(C)C(=O)c2cc(C3CC3)nn2-c2ccccc2)c1 | -29.5% (inactive) | -27.8 | -7.04 |
| COc1ccc2oc(C(=O)NCc3ccco3)c(C)c2c1 | -31.1% (active) | -11.6 | 2.2 |
| COc1ccc2c3c([nH]c2c1)[C@@H](CO)N(C(=O)c1ccccc1)CC31CCN(C(=O)Nc2cccc(F)c2)CC1 | -4.87% (inactive) | -13.4 | 1.11 |
| CCCCCn1nnnc1C1c2ccccc2C(=O)N1Cc1ccco1 (configuration not stated) | -4.73% (inactive) | -2.58 | -0.015 |
| COc1ccc(OC)c(/C=C/C(=O)c2ccc3c(c2)OCO3)c1 | 0.015% (inactive) | -9.29 | -8.02 |
| CN(Cc1ccccc1F)C[C@H]1[C@@H](c2ccccc2)[C@@H](CO)N1S(C)(=O)=O | -3.23% (inactive) | -1.8 | -1.06 |
| Cc1cc(NC(=O)c2cc3ccccc3o2)no1 | -2.45% (inactive) | 5.97 | 7.13 |
| C[C@H](CO)N1C[C@H](C)[C@@H](CN(C)S(C)(=O)=O)Oc2ccc(NC(=O)Nc3ccc4c(c3)OCO4)cc2CC1=O | -0.075% (inactive) | 5.52 | 1.12 |
| CCOc1ccc2sc(NS(=O)(=O)c3ccc(N)cc3)nc2c1 | -24.1% (active) | -5.58 | -5 |
| CO[C@H]1CN(C)C(=O)c2cc(NC(=O)c3cnccn3)ccc2OC[C@@H](C)N(CC2CC2)C[C@@H]1C | 1.98% (inactive) | -3.03 | -2.31 |
| Cc1ccccc1-c1ccc([C@H]2[C@@H](CO)N3C(=O)CN(C(=O)c4cccnc4)C[C@@H]23)cc1 | 3.51% (inactive) | 8.18 | -0.0435 |
| Cc1ccc(-c2csc(NC(=O)C3=COCCO3)n2)cc1C | -32% (inactive) | -55.4 | 17.9 |
| CO[C@@H]1CN(C)C(=O)c2ccc(NC(C)=O)cc2OC[C@@H](C)N(CC2CC2)C[C@H]1C | 2.26% (inactive) | -1.92 | 1.24 |
| COc1ccc(Br)cc1/C=N/Nc1ccc(S(=O)(=O)Nc2ccccc2C(=O)O)cc1[N+](=O)[O-] | -24.6% (active) | 15.1 | -1.87 |
| Cc1cc(C(=O)Nc2ccc3c(c2)C(=O)N(C)[C@@H]2CC[C@H](CC(=O)NC4CCCC4)O[C@@H]2CO3)no1 | 1.76% (inactive) | 5.25 | 2.11 |
| Cc1noc(C)c1NC(=O)Nc1ccc2c(c1)C(=O)N([C@@H](C)CO)C[C@H](C)[C@@H](CN(C)C(=O)C1CCCCC1)OCCCC[C@@H](C)O2 | 1.51% (inactive) | 8.89 | -0.802 |

| SMILES | GFP signal change (wild-type ribosome) | OD600 change [%] | RFP signal change [%] |
| --- | --- | --- | --- |
| O=S(=O)(NCCc1csc(-c2ccccc2)n1)c1cccnc1 | -11.8% (inactive) | -3.96 | 1.22 |
| O=C(Nc1ccccc1F)N[C@H]1CC[C@@H](CCNS(=O)(=O)c2ccc(F)cc2)O[C@@H]1CO | 0.53% (inactive) | -4.9 | 0.665 |
| Cc1ccc(SC(C)C(=O)NCc2ccc(F)cc2)cc1 (configuration not stated) | 7.25% (inactive) | 3.19 | -0.85 |
| CC(C)NC(=O)N[C@@H]1CC[C@H](CC(=O)NC2Cc3ccccc3C2)O[C@H]1CO | 1.59% (inactive) | 0.47 | -1.63 |
| CC(C)NC(=O)Nc1ccc2c(c1)CC(=O)N([C@@H](C)CO)C[C@@H](C)[C@H](CN(C)Cc1ccc(C(F)(F)F)cc1)O2 | 2.02% (inactive) | -34.5 | -0.097 |
| CC(=O)N1N=C(c2ccncc2)OC1(Cc1ccccc1)Cc1ccccc1 | -37.5% (active) | -22 | -2.93 |
| Cc1noc(C)c1S(=O)(=O)Nc1ccc2c(c1)C(=O)N([C@H](C)CO)C[C@H](C)[C@H](CN(C)C(=O)CCC(F)(F)F)OCCCC[C@H](C)O2 | -2.98% (inactive) | -4.46 | 0.03 |
| CC[C@]1(C(=O)OC)[C@H]2C(=O)N(Cc3ccccc3)C(=O)[C@H]2[C@H]2CN=C(SCc3ccc(C#N)cc3)N21 | -22.2% (active) | -6.29 | 8.89 |
| O=c1[nH]n2c(-c3ccccc3)nc(O)c2c2ccccc12 | -31.6% (active) | -7.74 | 0.585 |
| C[C@@H]1CN([C@@H](C)CO)S(=O)(=O)c2ccc(-c3ccc(F)cc3)cc2O[C@H]1CN(C)C(=O)c1ccccc1F | -8.04% (inactive) | -21 | -3.3 |
| CNC[C@H]1Oc2ncccc2C(=O)N(C)C[C@@H]1C | 2.83% (inactive) | 2.62 | -0.315 |
| O=S(=O)(NC[C@H]1[C@H](c2ccccc2)[C@H](CO)N1CC1CC1)c1ccccc1 | -3.76% (inactive) | -2.41 | -1.76 |
| C[C@@H]1CN([C@H](C)CO)C(=O)c2cc(NC(=O)Nc3ccccc3)ccc2O[C@@H](C)CCCCO[C@@H]1CN(C)S(=O)(=O)c1ccc(F)cc1 | 1.72% (inactive) | -2.21 | -3.62 |
| CN(C)CCCNC(=O)/C=C/c1ccc(OCc2c(F)cccc2Cl)cc1 | -45.5% (active) | -31 | -4.52 |
| COc1ccc(NC(=O)c2cc3nc(-c4ccccc4)cc(C)n3n2)cc1OC | -22% (inactive) | -22.4 | -6.99 |
| CCCNC(=O)N(C)C[C@@H]1Oc2ncc(-c3ccccc3F)cc2C(=O)N([C@@H](C)CO)C[C@H]1C | 0.96% (inactive) | 11.5 | -3.35 |
| CCN(/N=C/c1ccc(N(C)C)cc1)c1nc2ccccc2[nH]1 | -22.8% (active) | -10.9 | -2.86 |
| CCCNC(=O)N(C)C[C@@H]1Oc2ncc(C#CCc3ccccc3)cc2C(=O)N([C@@H](C)CO)C[C@H]1C | 2.5% (inactive) | -2.83 | -0.346 |
| COc1ccc(-c2nc(CCNC(=O)c3ccc(Br)o3)cs2)cc1 | -22.8% (inactive) | -75.5 | -22.8 |
| CCc1noc(C)c1C(=O)Nc1nc(-c2ccccc2)cs1 | -30.7% (active) | -24.6 | -5.38 |
